LASV entry inh: inhibitors of Lassa virus binding or cell entry; Lassa virus pseudotype entry inhibition, cell reporter; Potency, µM (doses to about 37.9 µM), most hits filed as inhibitors; hit rate 1.2% among 300,000; AID 540256; calls by dose curve; tested in HEK293 cells; also: nearly all actives have a fitted effect of over 50% in size
HCV inhibitor: HCV inhibition. hit rate 3.4% among 340,000. Huh7.5.1 HCVcc-Cre infection, luciferase reporter, 44 h. Potency, µM (top dose mostly 41.8 µM), actives largely listed as inhibitors. AID 651820; active = well fitted inhibition curve with a large enough effect; inconclusive = small, poorly fitted or top-dose-only effect, or another doubt; inactive = no such curve, though single readings can be large or run the other way
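Compounds are dispensed onto cells plated 4 h earlier at 1,000 per well, with HCVcc-Cre virus (about 0.5 moi) added next. Following 44 h of culture, luminescent signal is measured for 15 sec after 15 min with substrate at room temperature.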
MARV entry inh: inhibitors of Marburg virus binding or cell entry; Marburg virus pseudotyped entry inhibition, cell reporter; Potency, µM (series often up to 37.8 µM), usual class: inhibitors; hit rate 1.8% among 300,000; AID 540276; calls by dose curve; tested in HEK293 cells
Shiga toxin inh: inhibitors of Shiga toxin in Vero cells. Vero cells, Shiga toxin protein synthesis inhibition reporter. inhibition, % at 38.7 µM. hit rate 9.2% among 290,000. AID 2315; in the data active = inhibition mostly above about 28%, no sharp cut-off; inactive = mostly below about 43%
FMDV inh: antivirals against foot and mouth disease virus. FMDV antiviral cell-based qHTS. Potency, µM (highest dose often 57.9 µM), most hits filed as inhibitors. hit rate 1.2% among 410,000; calls by dose curve; tested in HEK293T cells; also: read-out not given here; nearly all actives have a fitted effect of over 45% in size
Cycloheximide cs: affects cycloheximide protein synthesis inhibition readout, counter-screen; hit rate 12% among 300,000; AID 2314; cell reporter, cycloheximide protein synthesis inhibition counterscreen; max response, %; in the data active = max response mostly above about 13%, no sharp cut-off; inactive = mostly below about 14%; also: read at 38.3 µM for the half of the compounds with a filed dose
Hits are given with their value; . = inactive; ? = inconclusive; / = not tested or not shown; + = active, no number. A selection: hits, their analogues and other compounds. The true share with any hit is near 13%.

SMILES	LASV entry inh	HCV inhibitor	MARV entry inh	Shiga toxin inh	FMDV inh	Cycloheximide cs
C=C1CCC[C@]2(C)C[C@H]3OC(=O)C(CNC(C)CCCC(C)C)[C@H]3CC12 (stereo partly specified)	?	?	?	.	.	.
COc1ccc(N=C/C=C2\C=C(c3ccccc3)OC(C)(C)O2)cc1	.	?	?	.	.	17.3
CCOC(=O)N1CCN(S(=O)(=O)c2ccc(C(=O)N(CCN(C)C)c3nc4ccc(CC)cc4s3)cc2)CC1	.	.	?	.	.	23.5
O=C(CS(=O)(=O)Cc1ccccc1)N1CCc2ccccc21	.	.	.	.	.	33
Cc1cc(CC(C)C)n(-c2nc3ccccc3c(=O)n2OCc2ccccc2)n1	.	.	.	.	.	31
CCN1CCN(Cc2c(O)ccc3c2O/C(=C\C=C\c2ccccc2OC)C3=O)CC1	.	.	?	97.4	.	57.3
CCCCCC(=O)N/N=C/c1ccc(N(C)C)cc1	.	.	?	.	.	17.8
O=C(Cc1ccc(NC(=O)C2CCCN(C(=O)C3CC3)C2)cc1)Nc1cccc(C(=O)N2CCCC2)c1 (stereo unspecified)	/	.	/	/	.	/
CCS(=O)(=O)c1ccc2c(c1)NC(=O)C(CCO)O2 (stereo unspecified)	.	.	.	.	.	.
Cc1ccccc1-c1noc(CCC(=O)Nc2cccc(C)c2C)n1	.	/	.	/	.	/
CCCCCC1CCC(c2n[nH]c(=S)n2C)CC1 (stereo unspecified)	?	.	?	.	.	.
CCCCCN(C(=O)CCC(=O)OCC(=O)N(C)Cc1ccccc1C)c1c(N)n(CCCC)c(=O)[nH]c1=O	.	.	.	/	.	/
CCOC(=O)c1csc(NC(=O)C2CCCCC2)n1	.	.	.	59	.	26
CCN(CC)c1ccc(/C=C/C(=O)C2C(=O)C=C(C)OC2=O)cc1 (stereo unspecified)	?	.	?	100	.	26
COCc1cc(C)nc(SCC(=O)Nc2nc(C)cs2)c1C#N	?	.	?	.	.	24
O=[N+]([O-])c1ccc(N2CCN(c3cccc(Cl)c3)CC2)nc1	/	.	/	.	.	.
CC(=O)O[C@H]1C(=O)[C@@]2(C)C([C@H](OC(=O)c3ccccc3)[C@]3(O)C[C@H](OC(=O)[C@H](O)[C@@H](NC(=O)c4ccccc4)c4ccccc4)C(C)=C1C3(C)C)[C@]1(OC(C)=O)CO[C@@H]1C[C@@H]2OC(=O)[C@H](C)NC(=O)c1ccc(-c2c3ccc(=O)cc-3oc3cc(O)ccc23)c(C(=O)O)c1 (stereo partly specified)	/	/	/	+	/	.
CCOC(=O)C1(CC2CCCCO2)CCN(S(=O)(=O)c2ccc(C)s2)CC1 (stereo unspecified)	.	.	.	.	.	.
COc1cc(/C=C/c2nc3ccccc3c(=O)[nH]2)ccc1OC(F)F	/	.	/	.	.	29.4
Cc1ccc(C(=O)N2CCCC(N(C)Cc3ccccc3)C2)s1 (stereo unspecified)	.	.	.	.	.	.
CN(C)c1c(F)cc(-c2nn[nH]n2)cc1F	/	.	/	.	.	.
Cc1csc(NC(=O)c2cc3c(s2)-c2ccccc2OC3)n1	.	11.2µM	?	+	.	58.6
O=C(Nc1ccccc1C(=O)Nc1ccc2c(c1)OCO2)c1ccco1	?	13µM	?	.	.	.
CC(=NNC(=S)SCc1ccccc1)c1ccccn1	1.6µM	0.32µM	0.89µM	/	?	/
CC(C)(C)Nc1nc(N2CCCC2)nc(N2CCCC2)n1	?	?	?	.	?	.
SMILES	LASV entry inh	HCV inhibitor	MARV entry inh	Shiga toxin inh	FMDV inh	Cycloheximide cs
CCC(C)Nc1nc(N)c([N+](=O)[O-])c(Nc2ccccc2OC)n1 (stereo unspecified)	?	13µM	.	.	?	.
COc1ccccc1N1C(=O)C2CC=CC(C)C2C1=O (stereo unspecified)	.	.	.	.	.	.
CC12CN3CCN(CC(C3)/C1=N/NC(=O)Nc1ccccc1)C2	.	.	?	.	.	24.9
C/C(N)=C(/C#N)C(=O)CSc1ccc2c(c1)OCCO2	?	.	?	98	.	48
O=C(Nc1ccc(S(=O)(=O)N2CCCC2)cc1)c1cncc(Br)c1	/	.	/	/	?	/
Cc1ccc(/C=N/NC(=O)CSc2nc3ccccc3s2)o1	.	.	?	.	.	12
COc1ccc(-n2nnnc2SCC(=O)Nc2ccccc2N2CCOCC2)cc1OC	/	.	/	.	.	.
Cc1cccc(NC(=O)CNC(=O)c2ccc3c(c2)OCO3)n1	.	.	.	/	.	/
Cc1cccc(/C=N/NC(=O)c2cccc(NC(=O)c3ccccc3)c2)n1	.	.	.	.	.	14.3
COCCN(C(=O)c1ccco1)c1nc(-c2ccccc2)cs1	.	.	?	/	.	.
COc1ccc(-c2nc(-c3cccc(C(F)(F)F)c3)no2)cc1OC	.	.	.	.	.	.
COc1ccc(C(CNC(=S)NCc2ccccc2)N2CCCC2)cc1 (stereo unspecified)	?	.	?	.	.	.
O=[N+]([O-])c1ccc(Sc2cccc3cccnc23)cc1	.	.	.	65	/	26
COc1cc(/C=N/NC(=O)c2cc(-c3ccco3)nc3ccccc23)cc(OC)c1O	/	.	/	.	.	.
CCC(=O)Nc1ccccc1C(=O)OCc1cc(=O)n2cc(C)sc2n1	?	/	/	/	.	/
COc1ccccc1CNc1nc(NCc2ccc(NC(C)=O)cc2)c2sccc2n1	/	/	/	/	.	/

High-throughput results from PubChem.
